Sfp inh: qHTS Assay for Inhibitors of Bacillus subtilis Sfp phosphopantetheinyl transferase (PPTase); 310,000 tested, 3.5% active; 4'-phosphopantetheinyl transferase ffp (Bacillus subtilis), Q9F4F7; Biochemical Sfp PPTase activity, qHTS; Potency, µM, most hits filed as inhibitors; AID 1490, 2009;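 also: the enzyme is Sfp with the accession as filed and its product quenches rhodamine fluorescence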
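Sfp 15 nM + cpd, 15 min RT; start w/ rhodamine-CoA 5 uM, BHQ-2-YbbR 12.5 uM (final); 50 mM Hepes pH 7.6, 10 mM MgCl2, 0.01% NP-40, 0.01% BSA; read 525/598 nm at 0 and 30 min.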
BAZ2B block: qHTS Assay for Inhibitors of BAZ2B; Potency, µM (top dose mostly 114 µM), usual class: inhibitors; Bromodomain adjacent to zinc finger domain protein 2B (Homo sapiens), Q9UIF8; AID 504333, 2011; 360,000 tested, 4.4% active; AlphaScreen BAZ2B-H3K14Ac peptide displacement; also: nearly all actives have a fitted effect of over 60% in size
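AlphaScreen displacement: compounds (up to 110uM) incubated 30 min at room temperature with a preformed 50 nM BAZ2B/50 nM biotinylated H3K14Ac peptide complex in PBS pH 7.4 with Tween-20. Donor and acceptor beads at 10 ug/mL final added, 20 min light-protected before reading.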
G9a inh: qHTS Assay for Inhibitors of Histone Lysine Methyltransferase G9a; Histone-lysine N-methyltransferase EHMT2 (Homo sapiens), Q96KQ7; G9a H3K9 monomethylation, AlphaScreen, 2 h; Potency, µM (doses to about 102 µM), most hits filed as inhibitors; 350,000 tested, 8.8% active; AID 504332, 2011; also: nearly all actives have a fitted effect of over 75% in size
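Enzyme 20 nM + cpd, 15 min RT; add b-H3K9 pep 500 nM / SAM 20 uM; 2 h RT; anti-H3K9me1 Ab 0.5 ug/mL + SA donor / anti-rabbit acceptor beads 20 ug/mL each, 10 min; AlphaScreen read.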
HP1b binding inh: HTS for Inhibitors of HP1-beta Chromodomain Interactions with Methylated Histone Tails; Chromobox protein homolog 1 (Homo sapiens), P83916; AlphaScreen HP1-beta / biotin-H3K9me3 peptide binding; Potency, µM (highest dose often 114 µM), actives largely listed as inhibitors; 390,000 tested, 0.56% active; AID 540317, 2011; also: nearly all actives have a fitted effect of over 70% in size
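AlphaScreen: HP1-beta (50 nM) preformed 30 min with biotin-H3(1-18)K9me3 peptide (50 nM) in PBS pH 7.4, 0.01% Tween-20. Compound added for 30 min at RT, then streptavidin donor/nickel chelate acceptor beads (10 ug/mL) for 30 min.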
JMJD2A Tudor inh: qHTS Assay for Inhibitors of JMJD2A-Tudor Domain | AlphaScreen JMJD2A-Tudor / H3K4me3 peptide binding | Potency, µM (highest dose often 114 µM), actives largely listed as inhibitors | 390,000 tested, 4.4% active | AID 504339, 2011; also: nearly all actives have a fitted effect of over 50% in size
PLK1 PBD inh: qHTS for Inhibitors of PLK1-PDB (polo-like kinase 1 - polo-box domain): Primary Screen | Serine/threonine-protein kinase PLK1 (Homo sapiens), P53350 | AID 720504, 2013 | Potency, µM, most hits filed as inhibitors | Plk1 PBD binding of FITC phosphopeptide, fluorescence polarization | 360,000 tested, 2.8% active; also: series mostly up to about 57 µM; nearly all actives have a fitted effect of over 65% in size
A number is an active result; [ ] = remark or other dose. A selection: hits, their analogues and other compounds. The true share with any hit is near 12%. Calls follow the shape of the dose curve; as a rule, active = well fitted curve in the direction sought with a large enough effect; inconclusive = small, poorly fitted or top-dose-only effect, or another doubt; inactive = no such curve, though single readings can be large; an effect the other way counts as inactive or inconclusive.

`CCc1ccc(S(=O)(=O)Nc2ccc(O)c3ccccc23)cc1` gave Sfp inh inactive, BAZ2B block inconclusive, G9a inh inactive[2.33 µM], HP1b binding inh inconclusive, JMJD2A Tudor inh inconclusive and PLK1 PBD inh inconclusive.
COc1ccc2oc(C(=O)OCC(=O)N(C)CC(=O)Nc3ccc(C)cc3)c(C)c2c1 was read as BAZ2B block inactive, G9a inh 50.1µM, HP1b binding inh inactive, JMJD2A Tudor inh inactive and PLK1 PBD inh inactive.
`C[C@@]12C=Cc3occc3C1CC[C@@]13C[C@@H](CCC12)[C@@](O)(CO)C3` (stereo not given in full) gave Sfp inh inactive and G9a inh 14µM.
Screening Cc1cccc(C)c1NC(=O)C1C2C=CC(C2)C1C(=O)NCc1ccccn1 (stereo not given) returned Sfp inh inactive, BAZ2B block 79µM, G9a inh inconclusive, HP1b binding inh inactive, JMJD2A Tudor inh inactive and PLK1 PBD inh inactive.
CCN(C(=O)COC(=O)CCC(=O)c1cccs1)c1ccccc1 was read as HP1b binding inh inactive, JMJD2A Tudor inh inactive and PLK1 PBD inh inactive.
Screening CSc1ccc(CCNC(=O)CN2C(=O)COc3ccc(S(=O)(=O)N4CCCC4)cc32)cc1 returned BAZ2B block inconclusive, G9a inh inactive, HP1b binding inh inactive and JMJD2A Tudor inh inactive.
`COc1cccc2sc(NNC(=O)COc3ccccc3)nc12` gave Sfp inh inconclusive, BAZ2B block inactive, G9a inh inconclusive, HP1b binding inh inactive, JMJD2A Tudor inh inactive and PLK1 PBD inh inactive.
C[C@@H]1CC2[C@@H]3CC[C@H]4CC(=O)CC[C@]4(C)C3=CC[C@]2(C)[C@@]1(O)C(=O)CO (stereo not given in full) was read as Sfp inh inactive, BAZ2B block inactive, G9a inh 56µM, HP1b binding inh inactive, JMJD2A Tudor inh inactive and PLK1 PBD inh inactive.
`CC(C)(C)c1ccc(NC(=O)COC(=O)c2ccc3ncsc3c2)cc1` gave BAZ2B block inactive, G9a inh inactive[12.7 µM], HP1b binding inh inactive, JMJD2A Tudor inh inactive and PLK1 PBD inh inactive.
For O=C(O)c1cccc(S(=O)(=O)Nc2ccccc2-c2ccccc2)c1 the results were Sfp inh inactive, BAZ2B block inactive, G9a inh inconclusive, HP1b binding inh inactive, JMJD2A Tudor inh inactive and PLK1 PBD inh inactive.
COc1ccc(N2CC(NC(=O)/C=C\c3ccccc3)CC2=O)cc1OC (stereo not given) was read as BAZ2B block inactive, G9a inh inactive, HP1b binding inh inactive and JMJD2A Tudor inh inactive.
Screening Clc1ccc(-c2ccc(CNCc3ccccn3)o2)cc1 returned Sfp inh inactive, BAZ2B block 20µM, G9a inh inconclusive, HP1b binding inh inactive, JMJD2A Tudor inh 79µM and PLK1 PBD inh inactive.
Screening COc1ccc(Nc2ccnc3ccccc23)cc1 returned Sfp inh inactive, BAZ2B block inactive, G9a inh inactive, HP1b binding inh inactive, JMJD2A Tudor inh inactive and PLK1 PBD inh inactive.
Screening C[C@@H](c1ccccc1)N1C(=O)[C@H]2[C@@H]3[C@H](O)C=CC(=O)[C@H]3CC[C@H]2C1=O returned Sfp inh inactive.
Screening O=C1Nc2ccccc2C1(O)C/C(=N/O)c1ccccc1 (stereo not given) returned Sfp inh inactive, BAZ2B block inactive, G9a inh inactive, HP1b binding inh inactive, JMJD2A Tudor inh 20µM and PLK1 PBD inh 27µM.
CCn1c(=O)c2cc(C(=O)N(CCCOC(C)C)Cc3ccco3)sc2c2ccccc21 was read as BAZ2B block inactive, G9a inh inactive, HP1b binding inh inactive and JMJD2A Tudor inh inactive.
`O=C(CSc1nnc(SCc2ccc(Cl)cc2)s1)N/N=C/c1c[nH]c2ccccc12` gave Sfp inh inactive, BAZ2B block 35µM, G9a inh inconclusive, HP1b binding inh inactive, JMJD2A Tudor inh 89µM and PLK1 PBD inh inactive.
Screening CCc1cccc2c(C(=O)CCl)c[nH]c12 returned Sfp inh inactive, BAZ2B block inactive, G9a inh inconclusive, HP1b binding inh inactive, JMJD2A Tudor inh inactive and PLK1 PBD inh 24µM.
O=[N+]([O-])c1ccc(C[n+]2ccc(Cc3ccccc3)cc2)cc1 was read as Sfp inh inactive, BAZ2B block inactive, G9a inh 12.6µM, HP1b binding inh inactive, JMJD2A Tudor inh inactive and PLK1 PBD inh inactive.
`CCNC(=S)NCCN1CCCCC1` gave Sfp inh inactive, BAZ2B block inactive, G9a inh inactive, HP1b binding inh inactive, JMJD2A Tudor inh inactive and PLK1 PBD inh inactive.
CCN(CC)c1ccc(NS(=O)(=O)c2ccc(-c3cnc(C4CC4)o3)cc2)c(C)c1 was read as BAZ2B block 14µM, G9a inh inconclusive, HP1b binding inh inconclusive and JMJD2A Tudor inh 18µM.
Screening CN(C)c1ccc(Sc2ccc3nc(N)nc(N)c3c2)cc1 returned PLK1 PBD inh inactive.
Screening Cc1onc(-c2ccccc2)c1C(=O)N1CCCCCC1 returned Sfp inh inactive, BAZ2B block inactive, G9a inh inactive, HP1b binding inh inactive, JMJD2A Tudor inh inactive and PLK1 PBD inh inactive.
For Clc1ccc(CNc2nc(CN3CCOCC3)nc3scc(-c4ccccc4)c23)cc1 the results were Sfp inh 56.2µM, BAZ2B block 50.1µM, G9a inh inconclusive, HP1b binding inh inactive, JMJD2A Tudor inh inconclusive and PLK1 PBD inh inactive.
Screening O=[N+]([O-])c1cccnc1-n1cnc2ccccc21 returned Sfp inh 10µM, BAZ2B block inactive, G9a inh 45µM, HP1b binding inh inactive, JMJD2A Tudor inh inactive and PLK1 PBD inh inactive.
For COCCNC(=S)N1CCN(c2nc(-c3ccc(Cl)cc3)cs2)CC1 the results were Sfp inh inactive, BAZ2B block inactive, G9a inh inconclusive, HP1b binding inh inactive, JMJD2A Tudor inh 32µM and PLK1 PBD inh 24µM.
For C/C(CCC1CC(C)OC1=O)=N/Nc1nc(-c2ccccc2)cs1 (stereo not given) the results were Sfp inh 50.1µM, BAZ2B block inconclusive, G9a inh 8.91µM, HP1b binding inh inactive, JMJD2A Tudor inh inconclusive and PLK1 PBD inh 29.9µM.
Cc1ccc(NC(=O)c2ccc(Cl)c(S(=O)(=O)Nc3c(C)n(C)n(-c4ccccc4)c3=O)c2)cc1Cl was read as BAZ2B block inconclusive, G9a inh inconclusive, HP1b binding inh inactive, JMJD2A Tudor inh inactive and PLK1 PBD inh inactive.
Screening CCn1c(C(=O)N2CCCC(C(=O)N3CCN(c4cc(C)ccc4C)CC3)C2)cc2sccc21 (stereo not given) returned BAZ2B block inconclusive, G9a inh inactive, HP1b binding inh inactive and JMJD2A Tudor inh inconclusive.

Screening results as filed in PubChem BioAssay.
